Data reported in PubChem BioAssay AID1851 (National Center for Advancing Translational Sciences (NCATS), 2009).
In all, about 16,000 compounds went through this assay and about 5,100 (32%) were called active. Inconclusive results (about 25%) are left out. The call rests on the fitted dose curve; in most records, active means well fitted curve in the direction sought with a large enough effect; inconclusive means small, poorly fitted or top-dose-only effect, or effect the other way; inactive means no such curve, though single readings can be large or run the other way. The list shows a part of the results.

Target: Cytochrome P450 3A4 (Homo sapiens) (UniProt P08684)
Sequence (P08684 whole entry, looked up): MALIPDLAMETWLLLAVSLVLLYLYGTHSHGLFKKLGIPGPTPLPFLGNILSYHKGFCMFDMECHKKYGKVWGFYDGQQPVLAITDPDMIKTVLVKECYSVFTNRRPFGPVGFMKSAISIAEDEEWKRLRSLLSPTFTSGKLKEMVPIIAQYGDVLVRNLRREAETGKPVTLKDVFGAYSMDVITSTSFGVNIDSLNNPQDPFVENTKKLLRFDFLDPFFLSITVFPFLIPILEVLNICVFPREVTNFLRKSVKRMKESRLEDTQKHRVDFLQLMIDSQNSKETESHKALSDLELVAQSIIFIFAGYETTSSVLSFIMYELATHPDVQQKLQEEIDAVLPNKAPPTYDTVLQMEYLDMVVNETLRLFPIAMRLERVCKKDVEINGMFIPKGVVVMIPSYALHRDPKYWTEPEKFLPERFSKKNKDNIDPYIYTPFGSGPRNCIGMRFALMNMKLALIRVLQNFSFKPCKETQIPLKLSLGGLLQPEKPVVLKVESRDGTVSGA
Experiment: Cytochrome panel assay with activity outcomes
Conditions: recombinant CYP, pro-luciferin dealkylation, luminescence, p450-cyp3a4; series mostly up to 57.1 µM; activity, negative = inhibition: at the top concentration
On the % scale 0 is the no-effect control and ±100 the full control effect.

Row | Compound | activity, negative = inhibition | AC50
1 | CCCCCC(=O)O[C@H](CC(=O)O)C[N+](C)(C)C | -10.6% (inactive) | 
2 | Cc1ccc(NCC(=O)N/N=C/c2ccc(OC(=O)c3ccco3)cc2)cc1 |  | 17.8 µM (active)
3 | c1cncc(-c2nccc(NCc3cccs3)n2)c1 |  | 1 µM (active)
4 | COc1ccc(-n2c(C)cc(C=O)c2C)cc1Cl | 6.7% [at 2.29 µM] (inactive) | 
5 | COC(=O)[C@@H]1C[C@H]1[C@@H](NC(C)=O)c1ccccc1 | -18.2% (inactive) | 
6 | Cc1ccc(S(=O)(=O)Nc2ccc(=O)n(Cc3ccc(Cl)c(Cl)c3)c2)cc1 |  | 3.16 µM (active)
7 | COc1cccc(-c2nccc(NCc3ccc(OC)cc3OC)n2)c1 |  | 3.16 µM (active)
8 | Cc1c(C(=O)Nc2ccc(OCc3ccccc3)cc2)cccc1[N+](=O)[O-] | 15.6% (inactive) | 
9 | CCOC(=O)CC(NC(=O)c1cccs1)c1ccc(OCC)cc1 (stereo not given) | -4.62% (inactive) | 
10 | COc1ccc(S(=O)(=O)N2CCc3ccccc3C2)cc1OC |  | 15.8 µM (active)
11 | Cc1ccc2[nH]c3c(N4CCc5ccccc5C4)ncnc3c2c1 | -19.7% [at 2.29 µM] (inactive) | 
12 | COc1ccc([N+](=O)[O-])cc1COc1ccc2c(-c3ccccc3)cc(=O)oc2c1 | -22.6% (inactive) | 
13 | CCC1CC2CC(NC(C)=O)C1C2 (stereo not given) | 0.468% [at 2.29 µM] (inactive) | 
14 | COC(=O)c1sccc1NC(=O)CSc1cc(Cl)ccc1Cl |  | 22.4 µM (active)
15 | CN(C)c1ncc2nc(-c3cccc(C#N)c3)c(=O)n(C[C@H]3CCCO3)c2n1 | -10.8% (inactive) | 
16 | COc1ccc(Cc2nc3ccc(S(=O)(=O)N4CCOCC4)cc3[nH]2)cc1OC |  | 12.6 µM (active)
17 | Clc1ccc(SCc2cc(-c3ccccc3)no2)cc1 | -27.4% (inactive) | 
18 | O=C1N=C(N2CCOCC2)S/C1=C\C=C/c1ccccc1 | -1.29% (inactive) | 
19 | O=C(C(Cc1ccccc1)N1C(=O)C2C3CCC(C3)C2C1=O)N1CCCCC1 (stereo not given) |  | 12.6 µM (active)
20 | NS(=O)(=O)c1ccc(N=Nc2ccc(O)c(C(=O)O)c2)cc1 | -11.8% [at 11.4 µM] (inactive) | 

Row | Compound | activity, negative = inhibition | AC50
21 | CN(C)CCCn1c2c3ccccc3ccc2c2oc(=O)c3ccccc3c21 | 3.83% [at 11.4 µM] (inactive) | 
22 | Cc1ccc(/C=N/NC(=O)Cn2nccc2C)o1 |  | inactive
23 | CCn1ccc(C(=O)Oc2ccc(Cl)cc2)n1 | -12.6% (inactive) | 
24 | CN(Cc1ccco1)c1cc(-c2ccoc2)ncn1 | 5.33% (inactive) | 
25 | CN1CCN(S(=O)(=O)c2ccc3[nH]cc(C(=O)O)c(=O)c3c2)CC1 | -5.58% (inactive) | 
26 | O=C(NC(=S)Nc1cccc(Cl)c1N1CCCCC1)c1cccs1 | -1.51% [at 2.29 µM] (inactive) | 
27 | Cc1ccc(-n2c(C)cc(C(=O)CSc3n[nH]c(N)n3)c2C)cc1 |  | 10 µM (active)
28 | O=C(NCc1ccco1)c1ccc2c(=O)n(-c3ccccc3)c(=S)[nH]c2c1 | -4.58% (inactive) | 
29 | Cc1ccc(C2CC(=O)c3cnc(N4CCc5ccccc5C4)nc3C2)cc1 (stereo not given) | -6% [at 2.29 µM] (inactive) | 
30 | O=C(NNC(=O)c1ccccc1O)c1ccc(Cl)cc1 | 25.4% (inactive) | 
31 | N[C@@H](Cc1ccnnc1)C(=O)O | -3.75% [at 11.4 µM] (inactive) | 
32 | Cn1c(CN2CCCC2)nc2cc(NC(=O)C3CCCCC3)ccc21 | -14.1% (inactive) | 
33 | CCOC(=O)COc1c(OC)cc(Cl)cc1C1Nc2ccccc2C(=O)N1c1ccc(F)cc1 (stereo not given) | 1.4% (inactive) | 
34 | CCc1sc(-c2c(C#N)c(N)nc3c2CCCCCC3)cc1[N+](=O)[O-] | -20.1% [at 2.29 µM] (inactive) | 
35 | Cn1nc(-c2ccc(N3CCOCC3)c(NS(=O)(=O)c3ccc(Cl)cc3)c2)c2ccccc2c1=O |  | 1.41 µM (active)
36 | CCN(CC)S(=O)(=O)c1ccc(OC)c(NC(=O)c2cc([N+](=O)[O-])ccc2Cl)c1 |  | 12.6 µM (active)
37 | CC1=CC(C)(C)Nc2ccc(CSc3ccccc3)cc21 |  | 3.98 µM (active)
38 | O=C(NCCOC(=O)c1ccc(C(=O)OCCNC(=O)c2cccnc2)s1)c1cccnc1 |  | 2.51 µM (active)
39 | CC(C)Oc1cccc(-n2c(CCc3c[nH]c4ccc(Br)cc34)nc3ccccc3c2=O)c1 |  | 3.98 µM (active)
40 | Cc1noc(C)c1C(=O)N1CCC[C@@]2(CCN(C(=O)NC(C)C)C2)C1 | -17.5% (inactive) | 

Row | Compound | activity, negative = inhibition | AC50
41 | c1cncc(-c2cc(NCc3cccs3)ncn2)c1 |  | 2.51 µM (active)
42 | COc1cc([N+](=O)[O-])ccc1NC(=O)CCCOc1cccc(C)c1 |  | 5.01 µM (active)
43 | COc1ccc(C(=O)COC(=O)c2ccc(NC(=O)c3ccccc3)cc2)cc1 | 7.44% (inactive) | 
44 | COC(=O)N1CCC2(CCCN(c3ccccn3)C2)CC1 | -21.1% (inactive) | 
45 | CN(C)Cc1ccc(-c2cc3onc(-c4ccccc4)c3c(=O)n2C)cc1 | 8.36% [at 11.4 µM] (inactive) | 
46 | O=C(NCc1ccc(F)cc1)C(c1ccncc1)N(C(=O)c1csnn1)C1CC1 (stereo not given) |  | 2 µM (active)
47 | COc1ccc2c(Cc3c4ccccc4cc4ccccc34)cncc2c1O |  | 1 µM (active)
48 | Cc1ccc(NC(=O)/C(=C\c2cccc([N+](=O)[O-])c2)NC(=O)c2cccs2)cc1 |  | 0.398 µM (active)
49 | Cc1ccc(Sc2c([N+](=O)[O-])ncn2C)cc1 | 11.7% [at 2.29 µM] (inactive) | 
50 | Cc1ccc(S(=O)(=O)NC(=O)Nc2ncn[nH]2)cc1 | -2.15% [at 11.4 µM] (inactive) | 
51 | CC(C)c1ccc(/C=C2\C=C(c3ccc4ccccc4c3)OC2=O)cc1 | -9.49% [at 11.4 µM] (inactive) | 
52 | CS(=O)(=O)N1CCN(c2ccccc2NC(=O)c2ccc(Br)o2)CC1 |  | 15.8 µM (active)
53 | O=S(=O)(c1cnccc1N1CCN(/N=C/c2ccccc2)CC1)N1CCCCC1 |  | 0.891 µM (active)
54 | Cn1cccc1C(=O)N1CCC[C@@]2(CCN(Cc3nccs3)C2)C1 |  | 15.8 µM (active)
55 | COc1ccc(-n2c(=O)c(-c3cccs3)nc3cnc(OC)nc32)cc1 |  | 7.94 µM (active)
56 | O=C(Nc1ccccc1C(=O)O)c1ccc2ccccc2n1 | 23% (inactive) | 
57 | O=c1[nH]c(=S)[nH]nc1Cc1ccccc1 | 25.9% (inactive) | 
58 | CCCC/C=C/C(NC(=O)C(C)(C)C)c1ccccc1 (stereo not given) |  | 25.1 µM (active)
59 | Cc1cc(C)cc(NC(=O)N2CCCC2C(=O)Nc2ccc(-n3cnnn3)c(C)c2)c1 (stereo not given) |  | 5.01 µM (active)
60 | CO[C@@H]1COC(=O)[C@H]2CCCN2C(=O)[C@@H](C)COC(=O)C/C=C\[C@H]1C | -15.8% [at 11.4 µM] (inactive) | 
